RORg inh – blocks mouse ROR gamma transcriptional activity; Potency, µM (series often up to 53.6 µM), inactives show top-dose activity change, negative = inhibition, most hits filed as inhibitors; 5.4% of 310,000 active; Drosophila S2 Gal4-RORgamma UAS-luciferase reporter, 20 h; further: potency means the concentration at half of the fitted maximal effect; nearly all actives have a fitted effect of over 60% in size
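Drosophila S2 cells stably expressing Gal4-DBD/mouse RORγ fusion under metallothionein promoter plus UAS-luciferase; compound 1 h, then 700 uM CuSO4 induction for 20 h at ambient temperature; inhibition read as reduced luminescence.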
ELG1 repair inh – blocks ELG1-dependent DNA repair in HEK293T cells; HEK293T ELG1-luciferase reporter, luminescence, 16 h; DNA damage induced by 5-fluorouridine; Potency, µM (doses to about 46.1 µM), for inactives: top-dose activity change, negative = inhibition, actives largely listed as inhibitors; 2.3% of 330,000 active; further: potency means the concentration at half of the fitted maximal effect; nearly all actives have a fitted effect of over 55% in size
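Reporter activity after DNA damage by 5-fluorouridine is monitored. Compound-treated cells incubate 16 hr at 37 °C, then ONE-Glo is added for 30 min before luminescence reading.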
TSHR antag – blocks TSH signaling through the human TSH receptor; P16473; TSHR-expressing cells, TSH-stimulated cAMP HTRF, 2 h; active compounds read low; activity change, negative = inhibition, % at 11.5 µM; 0.2% of 330,000 active; AID 504810;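 active means activity change below a set negative limit, meaning inhibition stronger than a set level, cut at about -70% in these data; inconclusive means activity change between two set negative limits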
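Competitive HTRF cAMP read-out (cryptate anti-cAMP antibody, cAMP-d2; 30 min, room temperature) in freshly harvested TSHR cells. Compounds added before TSH at EC80 (4nM final), followed by 2 hours' incubation at 37 deg C.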
VP16 counter – counter-screen for ROR gamma inhibitors: Gal4-VP16 reporter; Potency, µM (series often up to 53.6 µM), for the others: top-dose activity, negative = inhibition, hits mostly inhibitors; Drosophila S2 Gal4-VP16 UAS-luciferase, luminescence, 20 h; 3.5% of 310,000 active;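 further: Gal4-VP16 expression switched on by copper sulfate through the metallothionein promoter; potency means the concentration at half of the fitted maximal effect; nearly all actives have a fitted effect of over 50% in size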
FBPA coupling cs – coupling enzyme interference in Giardia aldolase counter-screen. coupling enzyme system counterscreen, AmpLite Red fluorescence. activity change, negative = inhibition, % at 58.2 µM, hits read low. 0.67% of 290,000 active. AID 2472; in the data active means activity change below about -30%
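First, compound is pin-transferred into glyceraldehyde-3-phosphate coupling-enzyme reagent at 57.5 uM final and held 10 min at RT. Next, substrate, coupling system and AmpLite Red are added. After 20 min RT, fluorescence (525/598 nm) is read.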
* = called active by the depositor; u = inconclusive; x = no result given; [ ] = another dose, or the depositor's remark. Hits are enriched below; roughly 8% of the tested compounds scored in any of these assays. Unless noted, the call rests on the fitted dose curve; in most records, active means well fitted curve in the direction sought with a large enough effect; inconclusive means small, poorly fitted or top-dose-only effect, or another doubt; inactive means no such curve, though single readings can be large; an effect the other way counts as inactive or inconclusive. On the % scale 0 is the no-effect control and ±100 the full control effect.

SMILES	RORg inh	ELG1 repair inh	TSHR antag	VP16 counter	FBPA coupling cs
CCC1CCCCN1S(=O)(=O)c1ccc(S(=O)(=O)N(Cc2ccccn2)CC2CCCO2)cc1 (stereo not drawn)	3%[10 µM]	18µM*	3	-6%	1
CCOc1cc(C=C(C(=O)OC)C(=O)OC)ccc1OCc1ccc([N+](=O)[O-])cc1	u	21µM*	-32	u	0
O=C(CN1C(=O)NC2(CCCCCC2)C1=O)NCCc1ccccc1	x	14%	-1	x	x
Cc1sc2nc(C(C)C)nc(SCC(=O)N3CCN(C(=O)c4ccco4)CC3)c2c1C	-6%	18µM*	-15	8%	-1
CC(C)(C)n1nnnc1C(c1ccc(C(F)(F)F)cc1)N(Cc1ccccc1)Cc1ccco1 (stereo not drawn)	6.3µM*	-9%	-9	4µM*	-2
Nc1nc(SCC(=O)N2CCCCC2)[nH]c(=O)c1NC(=O)c1ccccc1F	-14%	10%	6	-10%	x
COc1ccc(NC(=O)c2ccc(Cc3ccc(C)cc3)o2)cc1	29%	-19%	-22	2%	-2
Nc1c(C(=O)NC2CC2)c2nc3ccccc3nc2n1-c1ccc2c(c1)OCO2	6%	16µM*	-5	u	-22
CC(C)N(CCC(=O)c1ccc2ccccc2c1)Cc1ccccc1	2.8µM*	-24%	u	2.5µM*	16
CCOc1ccc2oc(C(=O)OCC(=O)N3C(C)CCCC3C)c(C)c2c1 (stereo not drawn)	x	u	-79*	x	x
Cn1c(CNC(=O)c2ccc3c(c2)OCO3)nnc1SCC(=O)Nc1ccc(F)cc1	0%	6%	-8	18%	-1
C[C@H](NC(=O)[C@H](Cc1ccccc1)NC(=O)c1cc2cc(Cl)ccc2n1C)C(=O)O	26%	-1%	-7	-2%	7
O=C(/C=C1\NC2(CCCC2)Cc2ccccc21)C(=O)N/N=C/c1ccc(O)c(O)c1	-4%	23µM*	-37	0%	1
Cc1ccc(C2=Nc3ccccc3SC(c3cccc([N+](=O)[O-])c3)C2)cc1 (stereo not drawn)	5.6µM*	u	-6	13µM*	-16
O=C(CCS(=O)(=O)c1ccccc1)Nc1ccc(-c2nc3ccccc3s2)cc1	u	u	-3	5.6µM*	3
Cc1ccc(N=Nc2c(C)[nH]n(-c3ccccc3)c2=O)cc1Br	-1%	3%	-6	u	-3
Cc1ccc(Oc2nc3c(c(=O)n(Cc4ccccc4F)c(=O)n3C)n2C)cc1	119%	18µM*	-7	-14%	0
Cc1cc(C)nc(-n2nc(C)cc2Nc2ccccc2)n1	0.11µM*	u	7	0.22µM*	8
C=CCn1c(-c2ccc(S(=O)(=O)N3CCOCC3)cc2)csc1=Nc1ccccc1	-7%	0%	-14	14µM*	4
Nc1ccc(-c2ccc(N)c(C(=O)O)c2)cc1C(=O)O	-2%	15%	-1	-23%	4
S=c1nc(NCCc2ccccc2Cl)c2ccccc2[nH]1	1.6µM*	u	-3	6.3µM*	0
O=[N+]([O-])c1ccc(NC(=S)N2CCN(c3ccc(F)cc3)CC2)cc1	-19%	-4%	-24	-15%	1
CCOC(=O)c1cc(C)sc1NC(=O)CN1CCN(C(=O)c2ccco2)CC1	-2%	3%	5	6%	x
COCCCNC(=S)N1CCN(c2nc3ccccc3s2)CC1	u	-18%	-2	18%	1
Cc1ccc(O)c(C(=O)CC(=O)c2ccccc2Cl)c1	7.1µM*	2%	-5	13µM*	-5
SMILES	RORg inh	ELG1 repair inh	TSHR antag	VP16 counter	FBPA coupling cs
O=C(/C=C/c1ccccc1)NC(=S)Nc1ccccc1	u	u	-20	2µM*	2
CCCn1c(=O)c2c(nc3n2CCCN3CCc2ccccc2)n(C)c1=O	u	u	-10	-1%	2
CC(=O)OCC1(C)CN(c2ccccc2)NC1=O (stereo not drawn)	13µM*	u	15	u	-12
Cc1ccc(S(=O)(=O)N2CCCNCC2)cc1	9%	1%	0	-8%	2
CCCc1cc(=O)[nH]c(N/N=C/C=C\c2ccccc2)n1	7.1µM*	-14%	-4	4%[10 µM]	-2
C=CCn1c(O)c(CN2CCOCC2)c(C)c(C#N)c1=O	-2%	-12%	-5	-2%	-31*

Bioassay records as filed in PubChem BioAssay.
